Data: PubChem BioAssay (NCI)
About 83,000 compounds went through this panel and 20% of them were active in at least one assay; those are over-represented in the sample as a whole.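 Growth was measured after 48 h exposure to one concentration of compound in 96-well plates. Values under 10 count as active.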 A number with no mark means an inactive call. Activity calls are given as the source filed them.

tested on: HL-60(TB) leukemia; assay: NCI-60 one-dose screen, 48 h (100 = growth as untreated, 0 = no growth, -100 = all killed); conditions: 10 µM unless noted

Compound | growth
Cc1cc2nc(C(Cl)Cl)nc(-c3ccc(Cl)cc3)n2n1 | -8.18% (active)
NS(=O)(=O)c1ccc(N2CC(c3nc4ccccc4[nH]3)CC2=O)cc1 (stereo not given) | 99.4%
S=C1SCN(CCc2ccccc2)CN1CCc1ccccc1 | 89.7%
CCC(C)C1NC(=O)C(CC(C)C)NC(=O)C(C)NC(=O)C(C(C)C)NC(=O)C(CCCCN)NC(=O)C(CC(C)C)NC(=O)C(C(C)C)NC(=O)[C@H](C)NC(=O)C(C(C)CC)NC(=O)C(CCCN=C(N)N)NC(=O)C(CCCCN)NC(=O)C(CCCN=C(N)N)NC(=O)C(CCCCN)NC(=O)C([C@H](C)CC)NC(=O)C(CCCCN)NC1=O (stereo not given in full) | -39.5% (active)
FC(F)(F)c1[nH]ncc1-c1nc2ccc3[nH]ncc3c2c2c1CCCC2 | -32.3% (active)
CCCc1c(CC)c(=N)c2ccccc2n1C | 32.7%
COc1cc(/C=C2\CN(C)C/C(=C\c3cc(CN4CCOCC4)c(O)c(OC)c3)C2=O)cc(CN2CCOCC2)c1O | 32.6%
O=C(O/C(=C/c1ccccc1)C(F)(F)F)c1ccccc1 | 32.3%
Fc1ccc(-c2ccnc3nc(-c4ccncc4)nn23)cc1 | 96.5%
CN(CCC#N)c1ccc(/C=C(\C#N)c2cccc(C(F)(F)F)c2)cc1 | 69.5%
CCN(CC)CCCNc1cc(OC)cc2nc3cc(Cl)ccc3nc12 | -9.05% (active)
Cc1c2cnccc2c(C)c2c1c1cc(C3OCCCO3)ccc1n2C | -4.04% (active)
NC1=C(c2nn[nH]n2)C(c2ccccc2Cl)c2ccc3ccccc3c2O1 (stereo not given) | 54.3%
CC1(C)CC[C@]2(C(=O)O)CC[C@]3(C)[C@H](CC[C@@H]4[C@@]5(C)CCC(=O)C(C)(C)[C@@H]5CC[C@]43C)[C@H]2[C@H]1OC(=O)C(F)(F)F | -23.4% [100 µM] (active)
C#Cc1cccc(NC(=O)c2ccc(Cl)cc2Cl)c1 | 72.5%
O=C(CSc1nccc(Nc2ccc(S(=O)(=O)Nc3nccs3)cc2)n1)c1ccc(C(F)(F)F)cc1 | 103%
CCC(O)(C(c1ccccc1)c1ccccn1)C(c1ccccc1)c1ccccn1 (stereo not given) | 79%
Nc1ncnc2[nH]c(=O)[nH]c12 | 140%
O=C1/C(=C/c2cccc([N+](=O)[O-])c2)COc2ccc(O)c(O)c21 | -19.5% (active)
COc1ccc(Nc2cc(C)nc(N3CCN(c4ccnc5cc(Cl)ccc45)CC3)n2)cc1 | 2.43% (active)

Compound | growth
CCN(CC)c1ccc2nc3c4ccccc4c(=NC(=O)c4ccccc4-c4c5ccc(N(CC)CC)cc5[o+]c5cc(N(CC)CC)ccc45)cc-3oc2c1 | -69.7% (active)
CCOC(=O)c1cocc1C(=O)O | 80.9%
Cn1c([N+](=O)[O-])cnc1C=C1C(=O)c2ccccc2C1=O | 4.69% (active)
COc1ccc(-c2nn(-c3cccc(Cl)c3)cc2/C=C2\NC(=S)N(c3ccc(Cl)cc3)C2=O)cc1 | 24.9%
Cc1nc(O)cc(=O)[nH]1 | 97%
O=c1cc(-c2ccccc2)[nH]c2ncc(-c3ccc(F)cc3)n12 | 18.9%
COc1ccc2[nH]cc(/C=C3/C(=O)Nc4ccc(F)cc43)c2c1 | 96.6%
O=[N+]([O-])c1cc(NS(=O)(=O)c2ccccc2)ccc1NS(=O)(=O)c1ccccc1 | 113%
CCOC(=O)CC(C)=N | 93.9%
O=c1cc(N/N=C/c2ccc(F)cc2)c2cc(Cl)ccc2[nH]1 | -9.23% (active)
Cc1ccc(-c2nc3c(c(-c4ccccc4)nn3-c3ccccc3)c(-c3ccc(O)cc3)c2C#N)cc1 | 33%
O=c1oc2ccc(Cl)cc2c(=O)n1-c1ccc(Cl)cc1F | -44.5% (active)
COc1cccc2c1c1nc3cc(C)c(C)cc3nc1n2CCN(C)C | 15.3%
CN=C(N)N/N=C(\C)c1ccc2c(c1)Cc1cc(/C(C)=N/NC(N)=NC)ccc1-2 | -23.2% (active)
CC12O[C@H](C[C@@H](O)[C@H]1O)n1c3ccccc3c3c4c(c5c6ccccc6n2c5c31)C(=O)N(CCCN)C4=O | 4.62% (active)
COc1cc(N)c2ncccc2c1SC | 107%
Cc1ccc(C(=O)NCCNc2nccc(-c3c(-c4cccc(F)c4)nc4sccn34)n2)cc1 | 95.5%
Cc1cc(NCCCN(C)C)c2ccc3c(ccc4c(NCCCN(C)C)cc(C)nc43)c2n1 | -60.2% (active)
CN(C)c1ccc2nc3ccc(=[N+](C)C)c([N+](=O)[O-])c-3sc2c1 | 2.66% (active)
Cc1c2c(c(C)c3c1oc1cc(O)ccc13)C(=O)N(CCN1CCCCC1)C2=O | 99.3%
